Rows were chosen to be rich in hits. Some 2.2% of all compounds tested hit in one or more screens of this group.
Abeta yeast res – compounds reversing amyloid beta toxicity in yeast | yeast expressing A-beta42, growth rescue, OD600, 48 h; response scale: 0% DMSO, 100% iron-clioquinol control | Potency, µM (highest dose often 46.1 µM), actives largely listed as activators | hit rate 0.063% among 410,000; also: nearly all actives have a fitted effect of over 55% in size
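Yeast growth medium received pinned compounds, then yeast cells expressing toxic A-beta were added; plates incubated at 30 C for 48 hr. Growth read as absorbance at 600 nm, normalized to DMSO and equimolar FeCl3 plus clioquinol controls.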
Mito fusion yeast – blocks mitochondrial division or promotes mitochondrial fusion | hit rate 0.23% among 320,000 | Potency, µM (doses to about 46.1 µM), inactives show at the top dose growth rescue (activation), hits mostly activators | S. cerevisiae fusion-defective mutant growth rescue, CellTiterGlo 48 h; also: % of control where 0% means no effect; nearly all actives have a fitted effect of over 45% in size
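Growth-rescue viability read-out: after 48 h at the non-permissive 37C in glycerol/ethanol YPEG, yeast mitochondrial fusion mutants are measured by CellTiterGlo luminescence; compounds (23 nl pinned per well) restoring growth score as division inhibitors or fusion activators.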
TDP43 rescue – TDP-43 toxicity inhibition in yeast. TDP-43 expressing yeast growth rescue, BacTiter-Glo, 24 h. Potency, µM (series often up to 46.1 µM), inactives show top-dose growth rescue (activation), most hits filed as activators. hit rate 1.8% among 410,000; also: % of control where 0% means no effect; nearly all actives have a fitted effect of over 50% in size
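Growth rescue of TDP-43-toxic yeast measured as ATP luminescence (BacTiter-Glo). Cells grown to mid-log in raffinose, induced in galactose at OD600=0.02, exposed to compound 24 hr at 30 deg C.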
FUS suppressor – suppressors of FUS proteinopathy in yeast | hit rate 0.24% among 390,000 | Potency, µM (titrated, usually from 76.6 µM), most hits filed as activators | S. cerevisiae FUS-expressing, growth rescue, OD600, 24 h;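 also: plate controls were DMSO vehicle for no effect and reference control for full effect; nearly all actives have a fitted effect of over 55% in size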
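Compound concentration series was pinned onto galactose-induced FUS-expressing yeast seeded at OD 0.005. Plates sat 24hr at 30C; absorbance at 600 nm gave growth. DMSO served as background control.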
aSyn rescue – inhibitors of alpha-synuclein toxicity in yeast. Yeast expressing alpha-synuclein, growth rescue, BacTiter-Glo, 24 h. Potency, µM (highest dose often 46.1 µM), for inactives: at the highest dose growth rescue (activation), usual class: activators. hit rate 0.14% among 370,000. AID 652106; also: % of control where 0% means no effect; nearly all actives have a fitted effect of over 65% in size
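Rescue of yeast growth: cells expressing toxic alpha-synuclein, induced in galactose at OD600 0.02, incubated with compound 24 h at 30 C. ATP luminescence quantified growth; inhibitors of toxicity appear as activators.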
Numbers without * were called inactive; i = inactive; ? = inconclusive; nt = no result given; ! = repeats disagree. Calls follow the shape of the dose curve; as a rule, active = well fitted curve in the direction sought with a large enough effect; inconclusive = small, poorly fitted or top-dose-only effect, or another doubt; inactive = no such curve, though single readings can be large; an effect the other way counts as inactive or inconclusive. Potency is read from the fitted curve at half-maximal effect.

SMILES	Abeta yeast res	Mito fusion yeast	TDP43 rescue	FUS suppressor	aSyn rescue
CC(=O)c1ccc2c(c1)C1C(Cl)C(Sc3ccccc3[N+](=O)[O-])CC1C(c1ccccc1[N+](=O)[O-])N2 (centres undefined)	i	27%	4%	i	4%
Cc1cc(O)c2c(c1)C(=O)c1cc(O)cc(O)c1C2=O	i	2.6µM*	6%	i	-20%
COc1ccc2c(c1)c(C(=O)O)c(C)n2CC(C)C	i	-2%	4%	i	15%
Cc1ccc(C)c(N2CCN(c3nc4ccc(Cl)cc4n4cnnc34)CC2)c1	i	nt	?	i	nt
Cc1oc(-c2ccccc2)nc1CN1C(=O)CN=C(c2ccccc2)c2ccccc21	i	13µM*	?	i	-7%
C=C(C)[C@H]1Cc2c(ccc3c2O[C@@H]2COc4cc(OC)c(OC)cc4[C@@H]2C3=O)O1	nt	18µM*	nt	nt	1%
Cc1ccc(NC(=O)COc2ccc(-c3nn(C)c(=O)c4ccccc34)cc2)cc1	i	nt	?	i	nt
Cn1c(O)c(C2=NNC(c3ccc(Cl)cc3)C2)c(=O)n(C)c1=O (centres undefined)	14µM*	0%	?	i	-12%
Fc1ccc(C2=CCN(C(c3cccs3)c3nnnn3CCc3ccccc3)CC2)cc1 (centres undefined)	i	?	14%	i	13%
CCOC(=O)C1(c2ccccc2)CCN(CCC(=O)Nc2ccc(C(=O)OC)cc2)CC1	i	-5%	2%	i	6%
Cc1ccc(S(=O)(=O)N(C)C[C@H]2Oc3ncc(Br)cc3C(=O)N([C@H](C)CO)C[C@@H]2C)cc1	i	nt	0%	?	?
O=c1[nH]c(=O)n(CCC2=CCCCC2)c(O)c1C=NCCCn1ccnc1	i	3%	-14%	13µM*	-5%
CCOC(=O)[C@]12Cc3cc(Cl)ccc3[C@H]1N(C)C(=O)c1cc(OC)ccc12	i	nt	22µM*	i	9%
C[C@]12C=CC(=O)C=C1CC[C@@H]1C2=CC[C@]2(C)[C@@H](C(=O)CN3CCN(c4cc(N5CCCC5)nc(N5CCCC5)n4)CC3)CC[C@@H]12	i	15µM*	-31%	?	8%
CN1CC[C@@]2(C)c3cc(OC(=O)Nc4ccccc4)ccc3N(C)[C@@H]12	nt	-10%	nt	nt	3%
COC(=O)[C@H]1[C@H]2C[C@@H]3c4[nH]c5cc(OC)ccc5c4CCN3C[C@H]2C[C@@H](OC(=O)/C=C/c2cc(OC)c(OC)c(OC)c2)[C@@H]1OC	i	8%	?	?	1%
CN1c2ccc([N+](=O)[O-])cc2CC2(C(=O)NC(=O)N(c3ccc(Br)cc3)C2=O)C1c1ccccc1 (centres undefined)	i	18%	-9%	18µM*	12%
Cc1ccccc1-n1c(-c2ccc([N+](=O)[O-])cc2)nc2ccccc2c1=O	i	7%	?	i	20µM*
CC1(C(=O)O)CC12c1ccccc1-c1ccccc12 (centres undefined)	i	nt	3.2µM*	nt	-20%
O=C1NC(=O)C2(Cc3ccccc3N3CCCC32)C(=O)N1c1ccccc1 (centres undefined)	i	6%	3%	?	-3%
C[C@H]1COC(=O)[C@H](Cc2ccc(F)cc2)CC/C=C/C[C@@H](CC(=O)N(CCO)Cc2ccccc2)C(=O)N1	i	nt	19%	i	-10%
COc1cc2c(ccc3c4cc(OC)c(OC)cc4c[n+](C)c23)cc1O	i	nt	11µM*	nt	7%
CCCCC[C@H]1CCCCC[C@H](O)C[C@@H](O)[C@H](O)/C=C/C(=O)O1	i	nt	26%	i	2%
[Hg+][c]1ccccc1	nt	nt	nt	nt	-79%
O=[N+]([O-])c1cc(C(F)(F)F)c(Cl)c([N+](=O)[O-])c1Nc1ncc(C(F)(F)F)cc1Cl	nt	nt	nt	nt	-82%
SMILES	Abeta yeast res	Mito fusion yeast	TDP43 rescue	FUS suppressor	aSyn rescue
Cc1ccccc1-n1c(/C=C/c2c(C)[nH]c3ccccc23)nc2ccccc2c1=O	i	nt	16µM*	i	nt
OC1(c2ccc(Cl)cc2)CCN(Cc2c[nH]c3ccccc23)CC1	i	-47%	?	i	2%
CC1=CC(=O)OC2CC3OC4C[C@@H](C)C5OC6CC7O[C@]8(C)C/C=C\C9OC%10CC%11OC(CC(C)C%12OCCO%12)CC(O)[C@]%11(C)OC%10CC9OC8C[C@]7(C)O[C@]6(C)CCC5OC4C[C@]3(C)OC12 (some centres undefined)	i	nt	8%	10µM*	-9%
CSc1ccccc1NC(=O)CN(C)CC(=O)c1[nH]c(C)c(C(C)=O)c1C	i	nt	?	i	-2%
OC[C@H]1OC(O)C[C@@H](O)[C@@H]1O (some centres undefined)	i	-38%	?	i	10%
N#C/C(=C/c1ccc(O)c(O)c1)C(N)=S	nt	21µM*	nt	nt	-15%
Cc1c(CCC(=O)N2CCCCC2)c(=O)oc2cc3occ(C(C)(C)C)c3cc12	i	nt	?	i	nt
Nc1ccc(C2(c3ccc(N)cc3)c3ccccc3-c3ccccc32)cc1	i	25µM*	-2%	i	1%
NC(N)=NC(=O)c1nc(Cl)c(N)nc1N	i	16µM*!	7%	i	-9%
CCCCC[C@H]1CCCCC[C@H](O)C[C@H](O)[C@@H](O)/C=C/C(=O)O1	i	nt	21%	i	8%
Cc1cccc(CN2C(=O)CN=C(c3ccccc3)c3ccccc32)c1	i	nt	5%	i	nt
c1ccc2c(c1)CSc1ccccc1N2	i	nt	20µM*	i	-5%
Cc1cccc(C)c1-n1nnnc1C(c1cccs1)N1CCC(n2c(=O)[nH]c3ccccc32)CC1 (centres undefined)	i	nt	18%	?	7%
Cc1ccc(CN2C(=O)c3ccccc3Sc3ccc(C(=O)N4CCC5(CC4)OCCO5)cc32)cc1	i	nt	13%	?	nt
Cc1ccc(NC(=O)CCSc2nnc(Cc3ccccc3)o2)cc1	i	-4%	18µM*	nt	5%
Cc1ccc2n1Cc1cnnn1-c1ccccc1-2	i	nt	10µM*	i	1%
CCCCCNC(=O)C(c1ccncc1)n1c(=O)c(-c2cc3ccccc3[nH]2)nc2ccccc21 (centres undefined)	?	nt	?	i	11%

Compound activity deposited in PubChem by National Center for Advancing Translational Sciences (NCATS).
